This excerpt belongs to a sample that is enriched for hits.
Pf Dd2 inh – Plasmodium falciparum Dd2 growth inhibition | Potency, µM (top dose mostly 28.9 µM), inactives show at the highest dose activity, negative = inhibition, most hits filed as inhibitors | AID 1347417 | P. falciparum Dd2 growth, SYBR Green, 72 h | hit rate 4.3% among 120,000; active = well fitted inhibition curve with a large enough effect;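 note: plate controls were DMSO vehicle for no effect and reference drug for full effect; nearly all actives have a fitted effect of over 65% in size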
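Infected erythrocytes (Dd2, 0.3% parasitemia, 2.5% hematocrit final) are added to compound in RPMI-1640/Albumax II medium, grown 72 h at 37C in low oxygen, then lysed with saponin/Triton-X containing SYBR Green and read by fluorescence.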
Active calls of the source: *; [ ] = remark or other dose. Potency is the fitted concentration of half-maximal effect.

How did COc1ccc(C(=O)N2CCC(c3nn(-c4ccc(Cl)cc4)c(=O)[nH]3)CC2)cc1 do in these assays?
Pf Dd2 inh: -13.6%

How did O=C(c1ccc(CSc2nc3ccncc3n2Cc2cccc(F)c2)cc1)N1CCCCCC1 do in these assays?
Pf Dd2 inh: 8.91µM*

Results for CC(C)(C)OC(=O)N1CCC(c2c(C(=O)Nc3ccc4c(c3)OCCO4)cnn2-c2ccc(F)cc2)CC1 ?
Pf Dd2 inh: 7.94µM*

Results for CCn1nccc1C(=O)N1CC(c2nnc(C(C)C)o2)C2(CCOCC2)C1 (stereo not drawn) ?
Pf Dd2 inh: 1.1%

Results for CCNC(=O)NCCc1ncc(C)n1CC1CC1 ?
Pf Dd2 inh: 2.8%

How did O=C1NC(C(=O)NCCCn2cccn2)Cn2cccc21 (stereo not drawn) do in these assays?
Pf Dd2 inh: 15.6%

How did COc1cc(NC(=O)Cn2c(C)cc3nc4n(c(=O)c32)CCCCC4)cc(OC)c1 do in these assays?
Pf Dd2 inh: -10.4%

What do the screens show for `O=C(N[C@@H]1CN(Cc2ccccn2)CCC[C@H]1O)c1ccc(OCc2ccccc2)cc1`?
Pf Dd2 inh: 2.51µM*

What do the screens show for `Cc1cccc(NC(=O)Cn2c(N3CCC(C)CC3)nc(C)cc2=O)c1`?
Pf Dd2 inh: -16.2%

Results for Cn1ncc(N2CCCC(CC(=O)NCCC3=CCCCC3)C2)cc1=O (stereo not drawn) ?
Pf Dd2 inh: -3.2%

What do the screens show for `NC(=O)C1CCN(C(=O)c2ccc3c(c2)N(Cc2cccc(Cl)c2)C(=O)c2ccccc2S3(=O)=O)CC1`?
Pf Dd2 inh: 21.9%

What do the screens show for `O=S(=O)(N[C@@H]1C[C@H](Cn2cc(C3CC3)nn2)[C@@H](O)[C@H]1O)c1ccccc1`?
Pf Dd2 inh: -25.0%[44.1 µM]

What do the screens show for `C#CCNC(=O)C[C@@H]1CCN(C(=O)CCCCC)C[C@@H]1CC`?
Pf Dd2 inh: inactive

How did CCCN(CC1CCOC1)S(=O)(=O)c1ccc(C)cc1C (stereo not drawn) do in these assays?
Pf Dd2 inh: inactive[5.79 µM]

How did CC(=O)c1cccc(Nc2c3c(nc4nc(-c5cccs5)nn24)CCCC3)c1 do in these assays?
Pf Dd2 inh: 11.2µM*

Results for COc1ccccc1-n1nc(-c2c(C)nc3scc(CC(=O)NCCC(C)C)n3c2=O)cc1C ?
Pf Dd2 inh: inactive

What do the screens show for `CC1=C[C@@H](CNC(=O)C2CC2)[C@H](C(C)C)C[C@H]1Cc1nc2ccncc2[nH]1`?
Pf Dd2 inh: -18.6%[44.1 µM]

What do the screens show for `COc1cc(=O)n2c(c1C(=O)Nc1cccc(SC)c1)CCCC2`?
Pf Dd2 inh: 8.9%

Results for CN(CC(=O)N1CCc2c(c(-c3nncn3-c3ccccc3)nn2C)C1)S(=O)(=O)c1cnc[nH]1 ?
Pf Dd2 inh: inactive

How did Cc1ncccc1C(=O)NCC(=O)N1CCCCCNC(=O)CC1c1ccccc1 (stereo not drawn) do in these assays?
Pf Dd2 inh: 13.7%

What do the screens show for `Cc1cc(C)n(C)c(=O)c1C(=O)NC1CCCc2nc(-c3ccccc3)ncc21` (stereo not drawn)?
Pf Dd2 inh: 8.4%

What do the screens show for `CN(C)C(=O)c1cc(-c2ccc(Cl)cc2Cl)nc2c1cnn2C`?
Pf Dd2 inh: inactive

What do the screens show for `CCC1CN(Cc2cn(-c3ccccc3C)nc2-c2ccc(OC)c(F)c2)CCO1` (stereo not drawn)?
Pf Dd2 inh: 11.2µM*

What do the screens show for `C=CCc1ccccc1OCCN(C)Cc1cnc2ccccc2n1`?
Pf Dd2 inh: 4.7%

Results for Cc1ccc(C(=O)N2CCc3sc(C(=O)NCc4ccc(C)o4)cc3C2)cc1 ?
Pf Dd2 inh: 11.2µM*

What do the screens show for `CCOC(=O)c1ccccc1NC(=O)C1CCN(c2ncnc3c2nc2n3CCCCC2)CC1`?
Pf Dd2 inh: -7.3%

How did COc1cccc(CN2Cc3cc(NC(=O)c4cc(OC)cc(OC)c4)ccc3OCC2=O)c1 do in these assays?
Pf Dd2 inh: 4.47µM*

Results for C=CCN1CC(C(=O)NCc2cccnc2Oc2ccc(C)nc2)CC1=O (stereo not drawn) ?
Pf Dd2 inh: -10.5%

Results for CC1(COc2ccc3[nH]ccc3c2)COc2ccc(C(=O)Nc3cccnc3)cc2N1 (stereo not drawn) ?
Pf Dd2 inh: inactive

Results for CC1=C(C(=O)OC(C)C)C(c2ccc(C)cc2)N2C(CC(=O)N(C)Cc3ccco3)=CSC2=N1 (stereo not drawn) ?
Pf Dd2 inh: -2.0%

What do the screens show for `COc1cccc(Nc2ccc3c(n2)C(C)(C(=O)NCCc2ccccn2)CN(C)C3)c1` (stereo not drawn)?
Pf Dd2 inh: 3.16µM*

Results for Cc1ccc(C(=O)Nc2cccc(O)c2)cc1S(=O)(=O)N1CCCCCC1 ?
Pf Dd2 inh: -24.2%

How did CC1CCCN(Cc2c(O)ccc3c(=O)c(-c4ccc(Cl)cc4)c(C(F)(F)F)oc23)C1 (stereo not drawn) do in these assays?
Pf Dd2 inh: 0.708µM*

Results for Cc1cc(CN2CCC3(C2)C(=O)N(Cc2ccccc2)c2ccccc23)no1 (stereo not drawn) ?
Pf Dd2 inh: -23.1%

How did CCOc1ccc(NC(=O)Cn2cc(C(=O)c3ccc(OC)cc3)c(=O)c3cc4c(cc32)OCO4)cc1 do in these assays?
Pf Dd2 inh: 3.7%

What do the screens show for `COc1ccc(-c2noc([C@@H]3CCCN3C(=O)Cc3ccccc3Cl)n2)cc1OC`?
Pf Dd2 inh: inactive

How did C#CCN(C)Cc1nc(C2(O)CCN(C(=O)NCCC)CC2)cs1 do in these assays?
Pf Dd2 inh: 14.7%[44.1 µM]

What do the screens show for `CN(C)c1nccnc1OC1CCN(C(=O)c2ccccc2)C1` (stereo not drawn)?
Pf Dd2 inh: 32.0%

Results for CN1C(=O)C2(CCN(S(=O)(=O)c3ccc(F)cc3)C2)c2ccccc21 (stereo not drawn) ?
Pf Dd2 inh: -29.4%

Results for COc1ccc(CCN2CC(C(=O)N3CCN(C)CC3)CCC2=O)cc1 (stereo not drawn) ?
Pf Dd2 inh: -4.2%

What do the screens show for `COCCC(=O)N[C@@H]1CN(Cc2ccccn2)C[C@H]1CN(C)C`?
Pf Dd2 inh: -6.5%

How did O=C1CC(c2ccccc2)N(C(=O)CNC(=O)Cn2c(=O)oc3ccccc32)CCCCCN1 (stereo not drawn) do in these assays?
Pf Dd2 inh: -22.3%

What do the screens show for `O=C(Cn1cnc2onc(-c3ccc(Cl)cc3)c2c1=O)Nc1ccc(F)cc1`?
Pf Dd2 inh: -21.8%

How did CCCOc1ccc(CNC(=O)c2ccc(-n3c(C)cc4c3CCC(C)C4)cc2)cc1 (stereo not drawn) do in these assays?
Pf Dd2 inh: 432.1%[5.79 µM]

Results for COc1ccccc1NC(=O)C1c2ccccc2C(=O)N(Cc2ccccc2)C12CCCC2 (stereo not drawn) ?
Pf Dd2 inh: 11.2µM*

What do the screens show for `Cc1cc(C)cc(Oc2coc3c(CN4CCN(C)CC4)c(O)ccc3c2=O)c1`?
Pf Dd2 inh: inactive

How did Cc1noc(C)c1C(=O)N1CCC2(CC1)NCCc1c2[nH]c2ccccc12 do in these assays?
Pf Dd2 inh: -23.6%

What do the screens show for `CCc1cccc(NC(=O)c2cc3c(=O)n(Cc4ccccc4)ccc3nc2C)c1`?
Pf Dd2 inh: -1.8%

Results for N#Cc1ccccc1CN1CCCC(C(=O)NCc2ccccc2)CCNC(=O)CC1 (stereo not drawn) ?
Pf Dd2 inh: inactive

Results for COc1ccc(O)cc1CN1CCC2(CCNCC2)C1 ?
Pf Dd2 inh: -15.3%

Results for O=C(c1cccc(C(F)(F)F)c1)N1CCC(c2nn(-c3ccc(Cl)cc3)c(=O)[nH]2)CC1 ?
Pf Dd2 inh: inactive

How did CC1=C[C@@H](CNC(=O)c2cnccn2)[C@H](C(C)C)C[C@H]1Cc1nc2ccccc2[nH]1 do in these assays?
Pf Dd2 inh: inactive

Results for COc1cccc(CCC(=O)N2CCCC(Nc3ccc(F)cc3)C2)c1 (stereo not drawn) ?
Pf Dd2 inh: -11.3%

Results for CC(C)N1C[C@H](O)C[C@H]1c1nnc2n1CCN(C(=O)c1ccccc1)CC2 ?
Pf Dd2 inh: 3.0%

What do the screens show for `Cc1ccccc1Nc1cnc2ccc(-c3cccc(CO)c3)nn12`?
Pf Dd2 inh: 2.51µM*

Results for CC1(C)[C@H](Cc2cc(COc3ccccc3)on2)C[C@@H]1NC1CCC1 ?
Pf Dd2 inh: 11.2µM*

High-throughput results from PubChem.
